The results in this text go back to PubChem BioAssay (NCI).

About 83,000 compounds went through this panel and 20% of them were active in at least one assay; those are over-represented in the sample as a whole.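 Values shown are percent growth following 48 h exposure of cells in 96-well plates to a single concentration of compound; below 10 was considered active.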 Values without a mark were called inactive. Active and inactive are the calls of the source.

Assay in all cases: NCI-60 one-dose screen, 48 h (100 = growth as untreated, 0 = no growth, -100 = all killed)
What all share (conditions): 10 µM unless noted

The subject of experiment [1] is DU-145 prostate.
The subject of experiment [2] is K-562 leukemia.
Experiment [3] has as its system MALME-3M melanoma.
Experiment [4] has as its system MDA-MB-231 breast.
The test system of experiment [5] is RXF 393 renal.
The subject of experiment [6] is SF-268 CNS.
The subject of experiment [7] is SF-295 CNS.
The test system of experiment [8] is SF-539 CNS.
Experiment [9] concerns UACC-257 melanoma.
The subject of experiment [10] is M14 melanoma.
The subject of experiment [11] is HCT-15 colon.
Experiment [12] relates to HT29 colon.
Experiment [13] relates to SNB-75 CNS.
Experiment [14] deals with SNB-19 CNS.
In experiment [15] the test system is U251 CNS.
Experiment [16] relates to PC-3 prostate.
The test system of experiment [17] is SK-MEL-5 melanoma.
Experiment [18] has as its system UACC-62 melanoma.
The subject of experiment [19] is LOX IMVI melanoma.
Experiment [20] has as its system SK-MEL-28 melanoma.

Consider `COC(=O)N1CCN(CCNCc2ccc(NC(=O)c3ccc(C)c(C#Cc4cnc5cccnn45)c3)cc2C(F)(F)F)CC1`, for which the growth in experiment [1] is 44.9%; in experiment [2], 5.18% (active); in [3] it was -49.1% (active); in experiment [4], -9.19% (active); in [5] it was -47.2% (active); in experiment [6], 28.2%. In addition, the growth in [7] is -25.1% (active); in experiment [8], -15.9% (active); in [9] it was -10.6% (active); in [10], 8.75% (active); in [11] it was 6.88% (active); in experiment [12], 17.3%. The growth in experiment [13] was 17.4%; in experiment [14], 59.6%; in [15] it was 36.2%; in [16], 25.5%; in [17], -75.2% (active); in experiment [18] it was 39.3%. Also, the growth is -79.5% (active) in experiment [19] and 12% in experiment [20].
On to `Cc1ccc(-c2cc3nc(C(Cl)Cl)nc(-c4ccc(S(=O)(=O)N(C)C)cc4)n3n2)cc1`, for which the growth in experiment [1] is 85.3%; in experiment [2], 41%; in [3] it was 100%; in [4], 95.1%; in experiment [5], 90.1%; in [6] it was 98.7%. Also, the growth in [7] is 86.2%; in experiment [8], 80.3%; in experiment [9] it was 100%; in [10] it was 93.1%; in experiment [11], 74.9%; in experiment [12], 66.5%. In addition, the growth in [13] is 108%; in experiment [14], 89.4%; in [15], 83.8%; in experiment [16] it was 91.7%; in experiment [17] it was 91.5%; in experiment [18], 88.9%. Further, the figures for the growth in [19] and in experiment [20] were 45.7% and 99.5%, respectively.
On to `CCc1cc(OC(=O)N2CCC(N3CCCCC3)CC2)ccc1Nc1cc(-c2ccc(-n3cccn3)cc2)[nH]n1`, for which the growth in [1] is -26.3% (active); in [2], -17.2% (active); in experiment [3] it was -6.02% (active); in experiment [4], 59.5%; in experiment [5], 52.5%; in experiment [6], 75.9%. The growth in [7] was 62.4%; in experiment [8], -54.8% (active); in experiment [9] it was -49.1% (active); in experiment [10], -85.5% (active); in [11], -44.6% (active); in [12], -19.3% (active). For the same molecule, the growth is 97.3% in experiment [13]; 69.2% in [14]; 55.8% in experiment [15]; 74.1% in experiment [16]; 60.2% in experiment [17]; 89.5% in experiment [18]. The growth was -92% (active) in experiment [19] and -60.7% (active) in [20].
As for `CC(=O)N1N=C(c2cc3ccccc3oc2=O)CC1c1cn(-c2ccccc2)nc1-c1ccc(C)cc1` (stereo not given), the growth in [1] was 103%; in experiment [2] it was 103%; in experiment [3], 92.3%; in experiment [4], 94.4%; in experiment [5], 98.8%; in experiment [6], 98.7%. Further, the growth in experiment [7] is 100%; in experiment [8], 90.1%; in [9] it was 99.4%; in experiment [10], 101%; in experiment [11], 103%; in experiment [12] it was 108%. Also, the growth in experiment [13] is 90.7%; in experiment [14], 96%; in experiment [15], 104%; in [16] it was 93%; in experiment [17] it was 101%; in [18], 95.2%. In addition, the growth is 95.7% in experiment [19] and 106% in experiment [20].
For `CCN(CC)c1ccc(/C=N/NC(=O)c2ccc(S(N)(=O)=O)cc2)c(O)c1`, the growth in [1] is 31.1%; in experiment [2], 12.4%; in experiment [3], -1.7% (active); in experiment [4] it was 34%; in [5], -4.11% (active); in experiment [6], 20.5%. Besides, the growth was 12.6% in experiment [7]; 5% (active) in experiment [8]; -10.2% (active) in [9]; 1.08% (active) in [10]; 20.9% in [11]; 25.4% in [12]. For the same molecule, the growth in [13] was 47.8%; in experiment [14] it was 29.9%; in experiment [15], 20.8%; in [16], 34.9%; in experiment [17], -7.45% (active); in experiment [18], -3.75% (active). In addition, the growth was 0.484% (active) in [19] and 20.6% in experiment [20].
With `C#CCN(C)CCCOc1ccc(NCc2ccc(C(=O)NO)cc2)cc1Cl`, the growth was 25.7% in experiment [1]; 15.5% in experiment [2]; 16.9% in [3]; 35.8% in experiment [4]; -3.35% (active) in [5]; 30.3% in experiment [6]. In addition, the growth in experiment [7] was 0.985% (active); in [8] it was 23.9%; in experiment [9], 10.3%; in [10], 29%; in experiment [11], 20%; in experiment [12], 16.2%. The growth was 10.4% in [13]; 35.2% in [14]; 20% in experiment [15]; 29.4% in experiment [16]; 9.67% (active) in [17]; -6.34% (active) in experiment [18]. Moreover, the growth in [19] was 10.6%; in experiment [20], 24%.
With `C/C(=N\NC(=O)Nc1ccccc1)c1nnn(-c2ccc([N+](=O)[O-])cc2)c1C`, the growth was 105% in experiment [1]; 113% in experiment [2]; 108% in experiment [3]; 106% in [4]; 78.2% in experiment [5]; 103% in [6]. In addition, the growth is 108% in experiment [7]; 99.9% in experiment [8]; 108% in [9]; 105% in [10]; 105% in experiment [11]; 116% in [12]. In addition, the growth in experiment [13] is 100%; in experiment [14], 100%; in [15] it was 102%; in experiment [16], 99.7%; in [17] it was 99.6%; in experiment [18], 99.6%. Further, the figures for the growth in experiment [19] and in [20] were 102% and 106%, respectively.
Regarding `CC1(C)CC[C@]23CC[C@]4(C)[C@H](CC[C@@H]5[C@@]6(C)CC[C@H](N)C(C)(C)[C@@H]6CC[C@]54C)[C@H]2[C@H]1OC3`, the growth was -25.2% (active) in experiment [1]; -31.2% (active) in experiment [2]; 109% in experiment [3]; 30.1% in experiment [4]; 38.1% in experiment [5]; 80.9% in experiment [6]. Moreover, the growth is 78% in experiment [7]; 74.1% in experiment [8]; 98.9% in experiment [9]; 82.8% in experiment [10]; -52.2% (active) in experiment [11]; 20.2% in experiment [12]. The growth is 99.5% in experiment [13]; 47.3% in experiment [14]; -47.9% (active) in experiment [15]; 69.6% in experiment [16]; 87.7% in experiment [17]; 94.6% in experiment [18]. Also, the results for the growth in experiment [19] and in [20] were -74.2% (active) and 103%, respectively.
